Assay results reported in the supplement of paper PMC11732987, “Enantioselective OTUD7B fragment discovery through chemoproteomics screening and high-throughput optimisation” (Communications Chemistry, 2025).

How the values were obtained:
Test in all cases: log2 ratio of Biotin-Ahx-Ub-VS probe labelling (fragment/DMSO); higher = less target engagement (more negative = stronger competition), active = hit call of the paper (q ≤ 0.05, log2 ratio ≤ -1)
Conditions in all cases: compound concentration: 200 uM; treatment time: 3 h
USP42 = biological target: T1, USP42 (UniProt Q9H9J4)
T1 sequence (whole entry): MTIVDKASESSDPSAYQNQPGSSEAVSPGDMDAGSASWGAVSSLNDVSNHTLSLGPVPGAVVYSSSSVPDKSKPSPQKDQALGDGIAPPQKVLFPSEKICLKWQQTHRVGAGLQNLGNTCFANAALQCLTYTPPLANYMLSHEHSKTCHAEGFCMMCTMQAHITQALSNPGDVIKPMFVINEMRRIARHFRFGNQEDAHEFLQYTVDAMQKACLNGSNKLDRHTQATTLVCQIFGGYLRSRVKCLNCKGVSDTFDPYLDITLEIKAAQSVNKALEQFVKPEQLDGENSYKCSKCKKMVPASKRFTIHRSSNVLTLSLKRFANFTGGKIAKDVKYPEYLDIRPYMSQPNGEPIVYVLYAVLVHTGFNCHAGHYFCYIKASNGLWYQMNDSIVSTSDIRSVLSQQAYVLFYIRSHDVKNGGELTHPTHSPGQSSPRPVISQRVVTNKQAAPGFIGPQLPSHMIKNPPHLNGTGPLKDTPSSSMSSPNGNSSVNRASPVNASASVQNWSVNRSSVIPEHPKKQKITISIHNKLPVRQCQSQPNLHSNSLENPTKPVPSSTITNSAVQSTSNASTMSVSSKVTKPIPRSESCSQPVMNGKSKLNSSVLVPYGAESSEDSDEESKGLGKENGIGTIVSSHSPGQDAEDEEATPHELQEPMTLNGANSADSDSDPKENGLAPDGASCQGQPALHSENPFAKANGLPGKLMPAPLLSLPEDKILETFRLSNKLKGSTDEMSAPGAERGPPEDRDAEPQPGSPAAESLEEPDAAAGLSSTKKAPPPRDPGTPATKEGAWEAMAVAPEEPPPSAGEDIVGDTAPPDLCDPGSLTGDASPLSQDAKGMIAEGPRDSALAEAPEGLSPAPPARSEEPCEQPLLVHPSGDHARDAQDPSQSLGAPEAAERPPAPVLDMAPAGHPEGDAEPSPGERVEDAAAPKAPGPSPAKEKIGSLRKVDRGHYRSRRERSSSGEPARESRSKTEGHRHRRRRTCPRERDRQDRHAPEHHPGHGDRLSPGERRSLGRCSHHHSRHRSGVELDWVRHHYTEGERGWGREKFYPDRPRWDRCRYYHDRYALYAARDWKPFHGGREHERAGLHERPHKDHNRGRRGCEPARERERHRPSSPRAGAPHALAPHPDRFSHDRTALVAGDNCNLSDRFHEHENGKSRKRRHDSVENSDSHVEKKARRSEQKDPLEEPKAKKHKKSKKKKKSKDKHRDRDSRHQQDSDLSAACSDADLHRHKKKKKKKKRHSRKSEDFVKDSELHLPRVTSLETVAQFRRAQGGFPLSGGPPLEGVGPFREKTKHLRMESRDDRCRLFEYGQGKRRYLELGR
In short: (§1)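 HEK293T lysate (495 µg per sample, in Tris/CHAPS/IGEPAL buffer with protease inhibitors) was treated in triplicate with fragment at 200 µM or with DMSO for 3 h. It was then treated with Biotin-Ahx-Ub-VS (0.5 µM final) for 1 h. Labelled DUBs were NeutrAvidin-enriched, digested with LysC and trypsin, and run by diaPASEF LC-MS/MS. Spectronaut label-free quantities were global-median-normalised. Values are average log2 ratios fragment/DMSO by unpaired t-test, using proteins with ≥2 unique peptides.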

USP46 = USP46 (UniProt P62068)
In short: as §1

USP47 = biological target: T2, USP47 (UniProt Q96K76)
T2 sequence (whole entry): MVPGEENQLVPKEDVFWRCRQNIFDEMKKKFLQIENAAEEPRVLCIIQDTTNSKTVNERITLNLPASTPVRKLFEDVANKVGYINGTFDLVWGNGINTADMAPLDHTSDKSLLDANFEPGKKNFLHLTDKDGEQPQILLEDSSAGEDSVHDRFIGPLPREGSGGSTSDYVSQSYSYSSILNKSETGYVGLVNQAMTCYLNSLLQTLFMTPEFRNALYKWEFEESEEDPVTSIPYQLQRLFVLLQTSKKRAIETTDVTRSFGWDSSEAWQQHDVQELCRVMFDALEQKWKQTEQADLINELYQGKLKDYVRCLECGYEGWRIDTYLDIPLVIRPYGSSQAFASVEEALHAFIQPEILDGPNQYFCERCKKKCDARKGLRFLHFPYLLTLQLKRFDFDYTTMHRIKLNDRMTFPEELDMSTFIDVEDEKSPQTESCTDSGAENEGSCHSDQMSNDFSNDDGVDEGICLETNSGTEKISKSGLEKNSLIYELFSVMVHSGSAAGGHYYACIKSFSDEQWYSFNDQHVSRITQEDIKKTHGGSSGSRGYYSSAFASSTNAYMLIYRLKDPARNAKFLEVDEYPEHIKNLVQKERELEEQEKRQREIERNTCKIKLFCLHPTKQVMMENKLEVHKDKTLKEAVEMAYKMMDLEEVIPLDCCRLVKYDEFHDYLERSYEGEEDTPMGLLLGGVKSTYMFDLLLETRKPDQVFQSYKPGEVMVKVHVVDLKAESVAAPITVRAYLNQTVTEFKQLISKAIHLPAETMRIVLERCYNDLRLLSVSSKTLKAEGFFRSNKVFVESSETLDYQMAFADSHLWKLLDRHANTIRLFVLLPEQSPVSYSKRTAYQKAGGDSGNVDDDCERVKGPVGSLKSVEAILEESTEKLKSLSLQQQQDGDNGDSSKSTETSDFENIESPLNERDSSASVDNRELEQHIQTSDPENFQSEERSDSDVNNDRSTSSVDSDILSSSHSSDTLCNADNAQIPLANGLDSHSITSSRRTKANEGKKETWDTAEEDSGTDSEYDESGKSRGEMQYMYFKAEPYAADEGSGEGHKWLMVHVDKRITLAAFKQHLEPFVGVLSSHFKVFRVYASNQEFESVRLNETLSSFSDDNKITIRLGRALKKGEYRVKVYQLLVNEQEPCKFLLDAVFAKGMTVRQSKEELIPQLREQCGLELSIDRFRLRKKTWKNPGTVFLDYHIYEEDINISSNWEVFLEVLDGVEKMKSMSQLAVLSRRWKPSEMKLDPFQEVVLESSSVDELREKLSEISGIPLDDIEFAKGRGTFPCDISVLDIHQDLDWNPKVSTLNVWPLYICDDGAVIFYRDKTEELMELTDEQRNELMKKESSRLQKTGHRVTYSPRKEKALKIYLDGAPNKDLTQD
In short: as §1

USP48 = biological target: T3, USP48 (UniProt Q86UV5)
T3 sequence (whole entry): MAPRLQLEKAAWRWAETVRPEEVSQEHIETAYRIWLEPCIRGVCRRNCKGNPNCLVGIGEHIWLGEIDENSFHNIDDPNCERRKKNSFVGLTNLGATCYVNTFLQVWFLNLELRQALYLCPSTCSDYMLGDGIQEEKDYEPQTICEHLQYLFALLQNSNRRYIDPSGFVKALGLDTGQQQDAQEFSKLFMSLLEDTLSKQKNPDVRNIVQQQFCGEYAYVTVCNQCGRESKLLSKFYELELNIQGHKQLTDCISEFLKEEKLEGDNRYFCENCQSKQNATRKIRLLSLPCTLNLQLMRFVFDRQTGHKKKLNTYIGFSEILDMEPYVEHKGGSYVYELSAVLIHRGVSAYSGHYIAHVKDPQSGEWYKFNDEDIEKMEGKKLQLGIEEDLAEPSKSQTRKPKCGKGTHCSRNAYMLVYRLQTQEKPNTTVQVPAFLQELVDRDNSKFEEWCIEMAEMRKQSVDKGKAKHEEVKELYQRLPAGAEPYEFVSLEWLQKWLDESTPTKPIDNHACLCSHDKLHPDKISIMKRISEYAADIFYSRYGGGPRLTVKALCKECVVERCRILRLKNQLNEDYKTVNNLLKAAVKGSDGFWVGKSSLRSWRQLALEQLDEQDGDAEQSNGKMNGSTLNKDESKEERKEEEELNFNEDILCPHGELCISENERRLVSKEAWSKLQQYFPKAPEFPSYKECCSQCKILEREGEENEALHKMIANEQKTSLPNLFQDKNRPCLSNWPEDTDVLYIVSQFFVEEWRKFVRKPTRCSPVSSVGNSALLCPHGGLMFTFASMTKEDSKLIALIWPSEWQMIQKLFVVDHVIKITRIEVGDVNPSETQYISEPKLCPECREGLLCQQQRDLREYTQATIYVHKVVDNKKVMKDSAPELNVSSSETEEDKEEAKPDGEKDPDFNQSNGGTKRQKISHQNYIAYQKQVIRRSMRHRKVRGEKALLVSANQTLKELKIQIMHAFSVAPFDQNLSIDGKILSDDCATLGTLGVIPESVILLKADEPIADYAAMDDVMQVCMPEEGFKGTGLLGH
In short: as §1

USP5 = biological target: T4, USP5 (UniProt P45974)
T4 sequence (whole entry): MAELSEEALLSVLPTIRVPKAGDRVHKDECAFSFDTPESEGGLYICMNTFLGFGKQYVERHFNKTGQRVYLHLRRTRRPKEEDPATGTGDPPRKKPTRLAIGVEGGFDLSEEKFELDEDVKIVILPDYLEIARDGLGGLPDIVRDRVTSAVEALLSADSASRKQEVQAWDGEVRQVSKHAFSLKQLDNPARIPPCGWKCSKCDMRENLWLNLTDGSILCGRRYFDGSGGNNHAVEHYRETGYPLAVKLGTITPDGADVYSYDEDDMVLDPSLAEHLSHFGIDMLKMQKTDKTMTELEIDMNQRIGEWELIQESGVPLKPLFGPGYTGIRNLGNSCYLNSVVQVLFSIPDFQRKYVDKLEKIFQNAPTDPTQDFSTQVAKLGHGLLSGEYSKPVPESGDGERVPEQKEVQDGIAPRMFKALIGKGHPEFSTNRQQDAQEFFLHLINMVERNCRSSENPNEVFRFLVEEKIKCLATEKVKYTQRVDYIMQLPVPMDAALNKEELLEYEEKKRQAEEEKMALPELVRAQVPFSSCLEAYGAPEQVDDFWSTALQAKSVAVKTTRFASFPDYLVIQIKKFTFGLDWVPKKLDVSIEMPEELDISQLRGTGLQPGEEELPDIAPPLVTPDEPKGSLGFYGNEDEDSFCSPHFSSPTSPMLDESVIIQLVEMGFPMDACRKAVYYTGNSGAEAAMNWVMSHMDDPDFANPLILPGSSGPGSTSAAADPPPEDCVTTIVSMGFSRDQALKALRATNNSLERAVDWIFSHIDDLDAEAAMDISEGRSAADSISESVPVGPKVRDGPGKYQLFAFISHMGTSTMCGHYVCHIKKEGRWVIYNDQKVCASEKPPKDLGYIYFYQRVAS
In short: as §1

USP54 = USP54 (UniProt Q70EL1)
In short: as §1

USP7 = USP7 (UniProt Q93009)
In short: as §1

USP8 = biological target: T5, USP8 (UniProt P40818)
T5 sequence (whole entry): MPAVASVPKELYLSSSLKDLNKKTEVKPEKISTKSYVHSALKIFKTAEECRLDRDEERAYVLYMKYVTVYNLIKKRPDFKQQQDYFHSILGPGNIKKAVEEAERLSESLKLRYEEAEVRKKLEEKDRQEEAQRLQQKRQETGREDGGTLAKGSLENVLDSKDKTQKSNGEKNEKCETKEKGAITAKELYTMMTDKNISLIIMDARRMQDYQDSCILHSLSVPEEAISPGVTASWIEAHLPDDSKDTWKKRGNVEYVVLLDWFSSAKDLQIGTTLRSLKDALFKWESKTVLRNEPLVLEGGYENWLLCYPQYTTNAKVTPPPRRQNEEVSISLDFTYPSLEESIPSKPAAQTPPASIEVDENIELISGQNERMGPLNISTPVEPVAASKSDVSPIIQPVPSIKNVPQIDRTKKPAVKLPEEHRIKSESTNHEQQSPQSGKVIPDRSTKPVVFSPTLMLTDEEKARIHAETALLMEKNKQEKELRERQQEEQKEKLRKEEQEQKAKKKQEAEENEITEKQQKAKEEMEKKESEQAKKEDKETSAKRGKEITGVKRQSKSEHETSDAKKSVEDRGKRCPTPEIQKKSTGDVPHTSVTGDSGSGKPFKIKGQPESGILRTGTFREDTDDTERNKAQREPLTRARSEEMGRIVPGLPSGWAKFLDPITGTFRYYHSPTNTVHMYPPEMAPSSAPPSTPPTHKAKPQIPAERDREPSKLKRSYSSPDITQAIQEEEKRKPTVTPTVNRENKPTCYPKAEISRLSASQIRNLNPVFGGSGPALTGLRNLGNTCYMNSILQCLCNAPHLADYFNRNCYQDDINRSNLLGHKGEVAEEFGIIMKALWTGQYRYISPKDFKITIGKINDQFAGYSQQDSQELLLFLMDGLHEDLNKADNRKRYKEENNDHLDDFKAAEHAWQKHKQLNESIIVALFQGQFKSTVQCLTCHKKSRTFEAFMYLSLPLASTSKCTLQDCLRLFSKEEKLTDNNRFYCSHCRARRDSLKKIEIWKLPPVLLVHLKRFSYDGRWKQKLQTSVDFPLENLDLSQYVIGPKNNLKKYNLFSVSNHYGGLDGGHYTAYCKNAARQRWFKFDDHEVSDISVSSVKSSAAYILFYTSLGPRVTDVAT
In short: as §1

Measured: log2 ratio of Biotin-Ahx-Ub-VS probe labelling

Sequence of USP46 (P62068 whole entry): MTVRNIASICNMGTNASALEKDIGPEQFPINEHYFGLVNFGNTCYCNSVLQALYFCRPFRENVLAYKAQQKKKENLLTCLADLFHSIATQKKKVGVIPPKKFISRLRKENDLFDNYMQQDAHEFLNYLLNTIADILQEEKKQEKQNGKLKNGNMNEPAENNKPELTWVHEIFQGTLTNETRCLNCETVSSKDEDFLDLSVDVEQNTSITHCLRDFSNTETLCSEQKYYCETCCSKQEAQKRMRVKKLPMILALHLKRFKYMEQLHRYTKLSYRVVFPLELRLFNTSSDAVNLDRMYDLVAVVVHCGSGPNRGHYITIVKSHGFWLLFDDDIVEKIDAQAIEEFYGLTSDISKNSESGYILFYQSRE
Sequence of USP7 (Q93009 whole entry, looked up): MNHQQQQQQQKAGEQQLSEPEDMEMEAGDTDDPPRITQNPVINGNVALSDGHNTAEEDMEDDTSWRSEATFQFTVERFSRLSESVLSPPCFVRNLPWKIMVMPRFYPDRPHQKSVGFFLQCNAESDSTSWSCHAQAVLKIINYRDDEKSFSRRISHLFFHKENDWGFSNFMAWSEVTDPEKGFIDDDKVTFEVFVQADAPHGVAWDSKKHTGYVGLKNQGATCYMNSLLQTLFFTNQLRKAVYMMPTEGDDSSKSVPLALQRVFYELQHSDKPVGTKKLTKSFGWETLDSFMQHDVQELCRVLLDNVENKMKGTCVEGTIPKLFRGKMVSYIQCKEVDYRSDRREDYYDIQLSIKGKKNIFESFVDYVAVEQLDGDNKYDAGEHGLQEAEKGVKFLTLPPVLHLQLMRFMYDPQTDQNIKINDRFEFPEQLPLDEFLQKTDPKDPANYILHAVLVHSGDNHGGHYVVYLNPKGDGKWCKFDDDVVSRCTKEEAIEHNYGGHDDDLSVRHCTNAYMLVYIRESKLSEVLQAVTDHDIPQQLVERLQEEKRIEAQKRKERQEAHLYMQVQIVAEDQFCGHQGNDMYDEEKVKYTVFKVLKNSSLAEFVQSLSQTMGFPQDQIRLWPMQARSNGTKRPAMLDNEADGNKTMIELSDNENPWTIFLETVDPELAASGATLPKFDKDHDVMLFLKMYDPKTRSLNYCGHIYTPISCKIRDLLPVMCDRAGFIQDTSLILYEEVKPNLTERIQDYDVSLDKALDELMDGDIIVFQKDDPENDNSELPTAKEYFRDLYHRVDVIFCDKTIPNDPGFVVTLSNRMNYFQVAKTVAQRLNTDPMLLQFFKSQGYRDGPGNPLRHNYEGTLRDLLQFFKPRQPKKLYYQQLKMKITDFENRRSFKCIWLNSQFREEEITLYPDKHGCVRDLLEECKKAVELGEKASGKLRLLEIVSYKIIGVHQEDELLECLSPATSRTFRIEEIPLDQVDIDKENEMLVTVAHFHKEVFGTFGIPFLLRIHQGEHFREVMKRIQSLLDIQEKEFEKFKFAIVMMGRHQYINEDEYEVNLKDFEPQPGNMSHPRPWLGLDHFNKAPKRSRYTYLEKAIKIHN
Sequence of USP54 (Q70EL1 whole entry): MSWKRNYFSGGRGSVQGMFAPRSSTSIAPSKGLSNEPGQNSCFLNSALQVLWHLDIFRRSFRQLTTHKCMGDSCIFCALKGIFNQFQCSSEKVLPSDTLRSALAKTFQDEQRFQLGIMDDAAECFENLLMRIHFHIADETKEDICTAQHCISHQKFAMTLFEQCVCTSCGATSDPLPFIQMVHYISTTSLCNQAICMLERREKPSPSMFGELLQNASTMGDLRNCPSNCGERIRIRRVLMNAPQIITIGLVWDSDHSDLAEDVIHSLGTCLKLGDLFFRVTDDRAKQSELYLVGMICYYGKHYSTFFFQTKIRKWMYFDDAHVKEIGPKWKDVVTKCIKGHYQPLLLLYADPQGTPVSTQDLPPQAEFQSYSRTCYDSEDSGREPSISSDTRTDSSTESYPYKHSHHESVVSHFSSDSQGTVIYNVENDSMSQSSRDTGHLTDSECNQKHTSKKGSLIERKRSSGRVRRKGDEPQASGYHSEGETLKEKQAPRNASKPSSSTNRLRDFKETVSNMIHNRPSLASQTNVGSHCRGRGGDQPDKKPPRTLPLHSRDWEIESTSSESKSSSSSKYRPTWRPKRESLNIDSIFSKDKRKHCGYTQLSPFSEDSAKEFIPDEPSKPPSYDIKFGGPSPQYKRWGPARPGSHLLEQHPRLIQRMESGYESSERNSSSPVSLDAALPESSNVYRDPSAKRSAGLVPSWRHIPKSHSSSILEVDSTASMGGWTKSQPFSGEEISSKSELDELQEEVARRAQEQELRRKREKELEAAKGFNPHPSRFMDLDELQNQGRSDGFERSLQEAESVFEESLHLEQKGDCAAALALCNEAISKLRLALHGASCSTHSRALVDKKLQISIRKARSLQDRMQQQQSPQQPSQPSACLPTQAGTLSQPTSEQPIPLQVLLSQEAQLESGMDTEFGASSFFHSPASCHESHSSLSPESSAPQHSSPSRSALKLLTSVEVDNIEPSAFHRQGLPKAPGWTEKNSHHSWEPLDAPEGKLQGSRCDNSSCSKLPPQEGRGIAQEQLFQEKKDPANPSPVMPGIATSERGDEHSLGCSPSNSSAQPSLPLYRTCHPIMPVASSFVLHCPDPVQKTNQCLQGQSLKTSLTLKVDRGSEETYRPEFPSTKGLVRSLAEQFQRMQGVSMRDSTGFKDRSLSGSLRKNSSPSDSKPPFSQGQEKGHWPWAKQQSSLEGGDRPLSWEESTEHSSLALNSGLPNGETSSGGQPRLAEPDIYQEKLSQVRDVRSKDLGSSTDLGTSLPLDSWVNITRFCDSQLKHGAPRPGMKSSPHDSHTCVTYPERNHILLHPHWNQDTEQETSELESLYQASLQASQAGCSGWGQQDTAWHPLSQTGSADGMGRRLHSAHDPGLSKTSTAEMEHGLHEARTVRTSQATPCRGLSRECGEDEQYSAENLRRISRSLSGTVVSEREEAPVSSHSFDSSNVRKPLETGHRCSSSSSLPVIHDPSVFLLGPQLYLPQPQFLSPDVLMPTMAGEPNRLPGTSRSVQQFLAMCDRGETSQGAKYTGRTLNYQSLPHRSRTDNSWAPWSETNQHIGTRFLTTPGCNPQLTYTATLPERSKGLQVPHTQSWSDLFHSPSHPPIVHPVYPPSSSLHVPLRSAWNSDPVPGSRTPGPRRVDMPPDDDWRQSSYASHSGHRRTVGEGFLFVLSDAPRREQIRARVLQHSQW

CC(NC(=O)CCl)c1ccc2[nH]ncc2c1 (stereo not drawn)
inactive: USP42 0.605 | USP46 -0.239 | USP47 0.0542 | USP48 -0.411 | USP5 -0.557 | USP54 0.532 | USP7 -0.578 | USP8 -0.403
